In PubChem BioAssay (NCATS):
Records with an inconclusive call do not appear. The source made the active and inactive calls. The call rests on the fitted dose curve; in most records, active means well fitted inhibition curve with a large enough effect; inconclusive means small, poorly fitted or top-dose-only effect; inactive means flat fitted curve, though single readings scatter. Peptide text beside a SMILES is read from it.

These compounds were tested on CP260 (assay: qHTS profiling for inhibitors of Plasmodium falciparum proliferation (AID 504749; further: nearly all actives have a fitted effect of over 60% in size)). Settings: P. falciparum in erythrocytes, SYBR Green DNA, 72 h; series mostly up to 12.8 µM.
Method in brief: (§1)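 Each compound contacts P. falciparum-infected red blood cells for 72 h at 37 C; lysis buffer (Tris, EDTA, saponin, Triton X, SYBR Green I) is added and fluorescence measured next morning; values normalized to controls.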
Potency means the concentration at half of the fitted maximal effect.

Potency, active:
NC(C(=O)O)[C@@H]1CC(Cl)=NO1 (some centres undefined) 891 nM, COC1C=CO[C@@]2(C)Oc3c(C)c(O)c4c(O)c(c5c(nc6cc(C)ccn65)c4c3C2=O)NC(=O)/C(C)=C\C=CC(C)C(O)[C@@H](C)C(O)C(C)[C@@H](OC(C)=O)C1C (some centres undefined) 11200 nM, COC1C=CO[C@@]2(C)Oc3c(C)c(O)c4c(O)c(c(C=NN5CCN(C)CC5)c(O)c4c3C2=O)NC(=O)/C(C)=C\C=CC(C)C(O)[C@@H](C)C(O)C(C)[C@H](OC(C)=O)C1C (some centres undefined) 1410 nM, COc1cc(C2c3cc4c(cc3C(O[C@@H]3OC5COC(c6cccs6)OC5C(O)C3O)C3COC(=O)C23)OCO4)cc(OC)c1O (some centres undefined) 1120 nM

Potency, inactive:
CCC(C)C(=O)OC1CCC=C2C=CC(C)C(CCC3CC(O)CC(=O)O3)[C@@H]21 (some centres undefined), CC(=O)OC1CCC2C3CCc4cc(O)ccc4C3CCC12C (centres undefined), CC[C@@]12CCCN3CCc4c(n(c5ccccc45)[C@](O)(C(=O)OC)C1)C32 (some centres undefined), CN1CC(=O)N=C1N, OCC1OC([S-])[C@H](O)C(O)C1O.[Au+] (some centres undefined), CC(C)C1CCC(C(=O)NC(Cc2ccccc2)C(=O)O)CC1 (centres undefined), CCC(CCC(C)C1CCC2C3CC=C4CC(O)CC[C@@]4(C)C3CC[C@@]12C)C(C)C (some centres undefined), C[C@]12CCC(=O)C=C1CCC1C2C(=O)C[C@]2(C)C1CC[C@]2(O)C(=O)CO (some centres undefined), OCC1O[C@H](OC2C(CO)O[C@@](O)(CO)C2O)C(O)C(O)C1O (some centres undefined), CC1(C)OC2CO[C@]3(COS(N)(=O)=O)OC(C)(C)OC3C2O1 (some centres undefined), CC1(C)OC2CC(=O)OC[C@@]23C1CC(=O)[C@]1(C)C3CC[C@@]2(C)C(c3ccoc3)OC(=O)C3O[C@@]321 (some centres undefined), CCOC(=O)C1=CC(OC(CC)CC)C(NC(C)=O)C(N)C1 (centres undefined), COC(=O)C(Cc1ccccc1)NC(=O)C(N)CC(=O)O (stereo not drawn) (H-Asp-Phe-OMe; configuration not given here), C[C@]12C=CC(=O)C=C1CCC1C2C(O)C[C@]2(C)C1CC[C@]2(O)C(=O)CO (some centres undefined), CC1(C)S[C@H]2C(NC(=O)[C@@H](N)c3ccc(O)cc3)C(=O)N2[C@@H]1C(=O)O (some centres undefined), CC(C)=CCC[C@](C)(O)C1CC=C(C)CC1 (some centres undefined), C[C@]1(c2ccccc2)OC(C(=O)O)=CC1=O, COc1ccc2cc(C(C)CO)ccc2c1 (centres undefined), CC1CCC(C(C)C)C(=O)C1 (centres undefined), CNC1CC(N)[C@H](O)[C@@H](O[C@@H]2OC(CO)C3OC4(OC(C(N)CO)C(O)C(O)C4O)O[C@@H]3[C@H]2O)C1O (some centres undefined), CCCC(=O)O[C@]1(C(=O)CO)CCC2[C@@H]3CCC4=CC(=O)CC[C@]4(C)C3C(O)C[C@]21C (some centres undefined), CC(=O)[C@]1(O)CCC2C3C=C(Cl)C4=CC(=O)C5CC5[C@@]4(C)C3CC[C@]21C (some centres undefined), CC(=O)N[C@@H]1C(O)OC(CO)C(O)C1O (some centres undefined), C/C1=C2N=C(/C=C3N=C(/C(C)=C4\[N-]C(C)(C5N=C1C(C)(CCC(=O)NCC(C)OP(=O)([O-])O[C@H]1C(O)C(n6cnc7cc(C)c(C)cc76)O[C@@H]1CO)C5CC(N)=O)C(C)(CC(N)=O)C4CCC(N)=O)C(C)(CC(N)=O)C\3CCC(N)=O)C(C)(C)C/2CCC(N)=O.[CH2-]C1OC(n2cnc3c(N)ncnc32)C(O)C1O.[Co] (some centres undefined), O=C1OC(CO)C(O)C(O)C1O (centres undefined), CNC1C(OC2C(O[C@@H]3C(O)C(O)[C@@H](N=C(N)N)C(O)C3N=C(N)N)OC(C)[C@@]2(O)CO)OC(CO)C(O)C1O (some centres undefined), Nc1nc2ncc(CNc3ccc(C(=O)NC(CCC(=O)O)C(=O)O)cc3)nc2c(=O)[nH]1 (centres undefined)

The compounds below were run on CP262 in the same assay as above. Settings: P. falciparum in erythrocytes, SYBR Green DNA, 72 h; series mostly up to 12.8 µM.
Method in brief: as §1

Potency, active:
NC(C(=O)O)[C@@H]1CC(Cl)=NO1 (some centres undefined) 4260 nM, COC1C=CO[C@@]2(C)Oc3c(C)c(O)c4c(O)c(c(C=NN5CCN(C)CC5)c(O)c4c3C2=O)NC(=O)/C(C)=C\C=CC(C)C(O)[C@@H](C)C(O)C(C)[C@H](OC(C)=O)C1C (some centres undefined) 2130 nM, COc1cc(C2c3cc4c(cc3C(O[C@@H]3OC5COC(c6cccs6)OC5C(O)C3O)C3COC(=O)C23)OCO4)cc(OC)c1O (some centres undefined) 8490 nM

Potency, inactive:
CN(C)CCCOC1C(C(O)CO)OC2OC(C)(C)O[C@@H]21 (some centres undefined), CCC(C)C(=O)OC1CCC=C2C=CC(C)C(CCC3CC(O)CC(=O)O3)[C@@H]21 (some centres undefined), CC(=O)OC1CCC2C3CCc4cc(O)ccc4C3CCC12C (centres undefined), CC[C@@]12CCCN3CCc4c(n(c5ccccc45)[C@](O)(C(=O)OC)C1)C32 (some centres undefined), CN1CC(=O)N=C1N, OCC1OC([S-])[C@H](O)C(O)C1O.[Au+] (some centres undefined), CC(C)C1CCC(C(=O)NC(Cc2ccccc2)C(=O)O)CC1 (centres undefined), CCC(CCC(C)C1CCC2C3CC=C4CC(O)CC[C@@]4(C)C3CC[C@@]12C)C(C)C (some centres undefined), C[C@]12CCC(=O)C=C1CCC1C2C(=O)C[C@]2(C)C1CC[C@]2(O)C(=O)CO (some centres undefined), OCC1O[C@H](OC2C(CO)O[C@@](O)(CO)C2O)C(O)C(O)C1O (some centres undefined), CC1(C)OC2CO[C@]3(COS(N)(=O)=O)OC(C)(C)OC3C2O1 (some centres undefined), CC1(C)OC2CC(=O)OC[C@@]23C1CC(=O)[C@]1(C)C3CC[C@@]2(C)C(c3ccoc3)OC(=O)C3O[C@@]321 (some centres undefined), CCOC(=O)C1=CC(OC(CC)CC)C(NC(C)=O)C(N)C1 (centres undefined), COC(=O)C(Cc1ccccc1)NC(=O)C(N)CC(=O)O (stereo not drawn) (H-Asp-Phe-OMe; configuration not given here), C[C@]12C=CC(=O)C=C1CCC1C2C(O)C[C@]2(C)C1CC[C@]2(O)C(=O)CO (some centres undefined), CC1(C)S[C@H]2C(NC(=O)[C@@H](N)c3ccc(O)cc3)C(=O)N2[C@@H]1C(=O)O (some centres undefined), CC(C)=CCC[C@](C)(O)C1CC=C(C)CC1 (some centres undefined), CO[C@]12C(COC(N)=O)C3=C(C(=O)C(C)=C(N)C3=O)N1CC1NC12 (some centres undefined), C[C@]1(c2ccccc2)OC(C(=O)O)=CC1=O, CC(=O)N[C@H](CC(C)C)C(=O)O, COc1ccc2cc(C(C)CO)ccc2c1 (centres undefined), CC1CCC(C(C)C)C(=O)C1 (centres undefined), CNC1CC(N)[C@H](O)[C@@H](O[C@@H]2OC(CO)C3OC4(OC(C(N)CO)C(O)C(O)C4O)O[C@@H]3[C@H]2O)C1O (some centres undefined), CCCC(=O)O[C@]1(C(=O)CO)CCC2[C@@H]3CCC4=CC(=O)CC[C@]4(C)C3C(O)C[C@]21C (some centres undefined), CC(=O)[C@]1(O)CCC2C3C=C(Cl)C4=CC(=O)C5CC5[C@@]4(C)C3CC[C@]21C (some centres undefined), CC(=O)N[C@@H]1C(O)OC(CO)C(O)C1O (some centres undefined), C/C1=C2N=C(/C=C3N=C(/C(C)=C4\[N-]C(C)(C5N=C1C(C)(CCC(=O)NCC(C)OP(=O)([O-])O[C@H]1C(O)C(n6cnc7cc(C)c(C)cc76)O[C@@H]1CO)C5CC(N)=O)C(C)(CC(N)=O)C4CCC(N)=O)C(C)(CC(N)=O)C\3CCC(N)=O)C(C)(C)C/2CCC(N)=O.[CH2-]C1OC(n2cnc3c(N)ncnc32)C(O)C1O.[Co] (some centres undefined), O=C1OC(CO)C(O)C(O)C1O (centres undefined), CNC1C(OC2C(O[C@@H]3C(O)C(O)[C@@H](N=C(N)N)C(O)C3N=C(N)N)OC(C)[C@@]2(O)CO)OC(CO)C(O)C1O (some centres undefined), Nc1nc2ncc(CNc3ccc(C(=O)NC(CCC(=O)O)C(=O)O)cc3)nc2c(=O)[nH]1 (centres undefined)
